# Measured values: PubChem BioAssay (EPA / NIEHS)
# Calls of active or inactive are those of the source. How the source made its calls: active means hit-call score of the fitted dose curve at least 0.9, where 1 is the maximum; inactive means score below 0.9.
# Legend:
# [1] = BSK_4H_Eotaxin3: BioMAP Diversity Plus: 4H Assay for Eotaxin 3 Biomarker Activity (AID 2283000); settings: primary human endothelial cells (HUVEC); actives raise or lower the signal;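 on outcome: CCL26 protein level quantified by ELISA in parallel with SRB cytotoxicity check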
# Summary of the method: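 Chemicals were added to human umbilical vein endothelium cultures, and Eotaxin-3 was quantified by ELISA at 24 h. Values were derived by bidirectional fitting with DMSO serving as negative control and activity baseline.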
# [2] = read-out: Interleukin-1 alpha (IL1a), IL1A (gene 3552); assay: BSK_BE3C_IL1a: BioMAP Diversity Plus: BE3C Assay for Interleukin-1 alpha (IL1a) Biomarker Activity (AID 2283016); settings: primary human bronchial epithelial cells; actives raise or lower the signal
# Summary of the method: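 Measured in human lung primary bronchial epithelial cells: IL-1a by ELISA at 24 h after dosing, with bidirectional fitting against DMSO.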
# [3] = read-out: Monocyte Chemoattractant Protein-1 (MCP1), CCL2 (gene 6347); assay: BSK_3C_MCP1: BioMAP Diversity Plus: 3C Assay for Monocyte Chemoattractant Protein-1 (MCP1) Biomarker Activity (AID 2283017); settings: primary human endothelial cells (HUVEC); actives raise or lower the signal
# Summary of the method: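 ELISA read-out of MCP-1 from human umbilical vein endothelial cell cultures harvested 24 h post-dosing. Gain or loss of signal was fitted relative to DMSO.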
# [4] = read-out: Monocyte Chemoattractant Protein-1 (MCP1), CCL2 (gene 6347); assay: BSK_4H_MCP1: BioMAP Diversity Plus: 4H Assay for Monocyte Chemoattractant Protein-1 (MCP1) Biomarker Activity (AID 2283018); settings: primary human endothelial cells (HUVEC); actives raise or lower the signal
# Summary of the method: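 Primary human umbilical vein endothelium is exposed to chemical for 24 h before MCP-1 is assayed by ELISA. Concentration-response fitted bidirectionally relative to DMSO.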
# [5] = read-out: Monokine induced gamma interferon (MIG), CXCL9 (gene 4283); assay: BSK_3C_MIG: BioMAP Diversity Plus: 3C Assay for Monokine induced gamma interferon (MIG) Biomarker Activity (AID 2283021); settings: primary human endothelial cells (HUVEC); actives raise or lower the signal;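 on AC50: MIG protein level measured by immunoassay in the treated endothelial cultures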
# Summary of the method: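 ELISA-measured MIG in dosed HUVEC 3C cultures at 24 h, analysed by bidirectional fitting with DMSO defining baseline activity.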
# [6] = BSK_3C_SRB: Viability Assessment in the BioMAP Diversity Plus: 3C Assay (AID 2283023); settings: primary human endothelial cells (HUVEC);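 further: fitted both ways against DMSO so a hit may be signal rise or drop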
# Summary of the method: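 Absorbance at 560 nm of sulforhodamine B-stained (0.1%) total protein served as a cytotoxicity readout in human umbilical vein endothelial cells, 24 h after chemical treatment. Signal was fitted bidirectionally relative to DMSO.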
# [7] = BSK_4H_SRB: Viability Assessment in the BioMAP Diversity Plus: 4H Assay (AID 2283027); settings: primary human endothelial cells (HUVEC);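 further: cells exposed to compound for 24 h before staining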;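 on AC50: curves fitted both ways versus DMSO so AC50 may be loss or gain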
# Summary of the method: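 Cytotoxicity readout: sulforhodamine B (0.1%) staining of total protein after 10% TCA fixation, measured at 560 nm in human umbilical vein endothelium at 24 h. DMSO set the baseline; fitting was bidirectional.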
# [8] = read-out: Monokine induced gamma interferon (MIG), CXCL9 (gene 4283); assay: BSK_BE3C_MIG: BioMAP Diversity Plus: BE3C Assay for Monokine induced gamma interferon (MIG) Biomarker Activity (AID 2283035); settings: primary human bronchial epithelial cells; actives raise or lower the signal;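 on outcome: MIG protein measured by ELISA in BE3C cultures after 24 h of dosing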
# Summary of the method: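 hu bronchial epithelial 1° cells, 24 h cpd; MIG by ELISA; bidirectional fit, DMSO = baseline.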
# [9] = read-out: Plasminogen activator inhibitor-1 (PAI1), SERPINE1 (gene 5054); assay: BSK_BE3C_PAI1: BioMAP Diversity Plus: BE3C Assay for Plasminogen activator inhibitor-1 (PAI1) Biomarker Activity (AID 2283037); settings: primary human bronchial epithelial cells; actives raise or lower the signal
# Summary of the method: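 In this multiplexed primary-cell system, bronchial epithelial cells receive test chemical and are sampled at 24 h. PAI-1 is read by ELISA, with DMSO serving as negative control for bidirectional fitting.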
# [10] = read-out: Urokinase-type plasminogen activator receptor (uPAR), PLAUR (gene 5329); assay: BSK_BE3C_uPAR: BioMAP Diversity Plus: BE3C Assay for Urokinase-type plasminogen activator receptor (uPAR) Biomarker Activity (AID 2283039); settings: primary human bronchial epithelial cells; actives raise or lower the signal;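 further: uPAR protein level measured by ELISA on the cells; cells exposed to compound for one day before measurement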
# Summary of the method: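 Chemically treated human bronchial epithelial cells (lung primary) are assayed for uPAR by ELISA after 24 h, with data fitted in both directions using DMSO as negative control.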
# [11] = read-out: Tissue plasminogen activator (tPA), PLAT (gene 5327); assay: BSK_BE3C_tPA: BioMAP Diversity Plus: BE3C Assay for Tissue plasminogen activator (tPA) Biomarker Activity (AID 2283041); settings: primary human bronchial epithelial cells; actives raise or lower the signal;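 on outcome: tPA level quantified by ELISA one day after compound addition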
# Summary of the method: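 Using human lung primary bronchial epithelial cells, tPA was measured by ELISA 24 h after dosing; data fitted relative to DMSO.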
# [12] = read-out: Interleukin-8 (IL8), CXCL8 (gene 3576); assay: BSK_CASM3C_IL8: BioMAP Diversity Plus: CASM3C Assay for Interleukin-8 (IL8) Biomarker Activity (AID 2283042); settings: primary human coronary artery smooth muscle cells; actives raise or lower the signal;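 further: IL-8 protein level quantified by ELISA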
# [13] = read-out: Human Leukocyte Antigen - DR isotype (HLADR), HLA-DRA (gene 3122); assay: BSK_CASM3C_HLADR: BioMAP Diversity Plus: CASM3C Assay for Human Leukocyte Antigen - DR isotype (HLADR) Biomarker Activity (AID 2283043); settings: primary human coronary artery smooth muscle cells; actives raise or lower the signal;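 further: cell-surface HLA-DR protein level quantified by ELISA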
# [14] = read-out: Macrophage colony-stimulating factor (MCSF), CSF1 (gene 1435); assay: BSK_CASM3C_MCSF: BioMAP Diversity Plus: CASM3C Assay for Macrophage colony-stimulating factor (MCSF) Biomarker Activity (AID 2283044); settings: primary human coronary artery smooth muscle cells; actives raise or lower the signal;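 further: M-CSF protein amount quantified by ELISA after 24 h exposure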
# [15] = read-out: Low-density lipoprotein receptor (LDLR), LDLR (gene 3949); assay: BSK_CASM3C_LDLR: BioMAP Diversity Plus: CASM3C Assay for Low-density lipoprotein receptor (LDLR) Biomarker Activity (AID 2283045); settings: primary human coronary artery smooth muscle cells; actives raise or lower the signal;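 further: LDLR protein level on the cell surface quantified by ELISA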
# [16] = read-out: Monocyte Chemoattractant Protein-1 (MCP1), CCL2 (gene 6347); assay: BSK_CASM3C_MCP1: BioMAP Diversity Plus: CASM3C Assay for Monocyte Chemoattractant Protein-1 (MCP1) Biomarker Activity (AID 2283046); settings: primary human coronary artery smooth muscle cells; actives raise or lower the signal;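 further: MCP-1 level quantified by ELISA 24 h after dosing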
# [17] = BSK_CASM3C_Proliferation: Cell Proliferation Assessment in the BioMAP Diversity Plus: CASM3C Assay (AID 2283047); settings: primary human coronary artery smooth muscle cells;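 further: sub-confluent cells exposed 48 h before staining; fitted both ways against DMSO so gain or loss of cell number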
# [18] = BSK_CASM3C_SRB: Viability Assessment in the BioMAP Diversity Plus: CASM3C Assay (AID 2283050); settings: primary human coronary artery smooth muscle cells;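 further: total protein by SRB staining as cytotoxicity measure in parallel cultures; cells exposed to compound for 24 h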
# [19] = read-out: Interleukin-8 (IL8), CXCL8 (gene 3576); assay: BSK_hDFCGF_IL8: BioMAP Diversity Plus: hDFCGF Assay for Interleukin-8 (IL8) Biomarker Activity (AID 2283058); settings: primary human foreskin fibroblasts; actives raise or lower the signal
# Summary of the method: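 Cells used are human skin primary fibroblasts. Chemical is added, cultures run 24 h, then IL-8 is quantified by ELISA, and gain or loss versus DMSO control is fitted in both directions.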
# [20] = BSK_hDFCGF_Proliferation: Cell Proliferation Assessment in the BioMAP Diversity Plus: hDFCGF Assay (AID 2283059); settings: primary human foreskin fibroblasts;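 further: curves fitted for both rise and fall of signal versus DMSO baseline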
# Summary of the method: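 Steps: dose primary human dermal fibroblasts (foreskin); […] fix in 10% TCA; stain with 0.1% SRB; read 560 nm; fit gain or loss of signal against DMSO.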
smiles,measurement,setting,value
C1CN(CCOCCN2CCOCC2)CCO1,outcome,[1],inactive
same,outcome,[2],inactive
same,outcome,[3],inactive
same,outcome,[4],inactive
same,outcome,[5],inactive
same,outcome,[6],inactive
same,outcome,[7],inactive
same,outcome,[8],inactive
same,outcome,[9],inactive
same,outcome,[10],inactive
same,outcome,[11],inactive
same,outcome,[12],inactive
same,outcome,[13],inactive
same,outcome,[14],inactive
same,outcome,[15],inactive
same,outcome,[16],inactive
same,outcome,[17],inactive
same,outcome,[18],inactive
same,outcome,[19],inactive
same,outcome,[20],inactive
CCCCCCCCCCCCCCCCCC[N+](C)(C)C,AC50,[1],1.89 µM (active)
same,AC50,[2],3.8 µM (active)
same,AC50,[3],1.68 µM (active)
same,AC50,[4],0.664 µM (active)
same,AC50,[5],7.62 µM (active)
same,AC50,[6],1.31 µM (active)
same,AC50,[7],1.34 µM (active)
same,AC50,[8],3.82 µM (active)
same,outcome,[9],inactive
same,outcome,[10],inactive
same,AC50,[11],1.32 µM (active)
same,AC50,[12],9.19 µM (active)
same,AC50,[13],3.33 µM (active)
same,AC50,[14],3.45 µM (active)
same,outcome,[15],inactive
same,AC50,[16],3.5 µM (active)
same,AC50,[17],2.09 µM (active)
same,AC50,[18],5.94 µM (active)
same,AC50,[19],8.41 µM (active)
same,AC50,[20],0.388 µM (active)
CC(C)C1OCCN1CCOC(=O)NCCCCCCNC(=O)OCCN1CCOC1C(C)C (stereo not given),outcome,[1],inactive
same,outcome,[2],inactive
same,outcome,[3],inactive
same,outcome,[4],inactive
same,outcome,[5],inactive
same,outcome,[6],inactive
same,outcome,[7],inactive
same,outcome,[8],inactive
same,outcome,[9],inactive
same,outcome,[10],inactive
same,outcome,[11],inactive
same,outcome,[12],inactive
same,outcome,[13],inactive
same,outcome,[14],inactive
same,outcome,[15],inactive
same,outcome,[16],inactive
same,outcome,[17],inactive
same,outcome,[18],inactive
same,outcome,[19],inactive
same,outcome,[20],inactive
